Test results reported in PubChem BioAssay.
Inconclusive results are not listed. The source made the active and inactive calls.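 How the source made its calls, unless noted: active means viability at or below 30% in both replicate assays; inconclusive means viability at or below 30% in just one of the two assays; inactive means the rest.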

Assays:
[1] = Her2 expression decrease, cell viability multiplex – SKBR3 breast tumor cells, AlphaScreen, ATP viability, primary screen (AID 461;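 active means Her2 level under about 52% in both replicate screens, with viability over 70% of control, limit read from the data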;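 on Her2 level: lower value means less Her2 protein in the cells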;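 on viability: percent of carrier control wells set as 100% viability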); details: SKBR3 Her2 protein level, 18-24 h, measured here: SKBR3 viability, ATP luminescence, at 10 µM
[2] = molecular target: Receptor tyrosine-protein kinase erbB-2 (Homo sapiens) (UniProt P04626); experiment: as above; details: 18-24 h, at 10 µM, stronger effect = lower value
[3] = reduced viability of SK-BR-3 breast cancer cells – cell-based, 24 h, human, pilot screen (AID 572;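 active means viability at or below 10% of carrier control in both of two separate runs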;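 further: compound exposure lasted between 18 and 24 h rather than exactly 24 h; 100% = carrier-treated control wells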); details: SK-BR-3 viability, CellTiter-Glo luminescence, at 10 µM, stronger effect = lower value
[4] = HUVEC growth inhibition – cell-based, human, primary screen (AID 575); details: HUVEC proliferation, CellTiter-Glo luminescence, 72 h; at 10 µM; stronger effect = lower value;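 further: 100% = median of untreated cell wells with 0.1% DMSO on each plate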
[5] = H69AR cell proliferation blockers – human, duplicate replicates, primary screen (AID 580;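 active means viability at or under a set limit in both replicates, limit being median viability minus 3 SD, cut at about 48% in these data, passing the limit was not always enough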;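 further: 100% = mean luminescence of untreated wells and 0% = no signal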); details: H69AR lung tumor cells viability, ATP luminescence, 72 h; at 10 µM; stronger effect = lower value
[6] = yeast transport mutant growth inhibition pilot in 384-well plates, post-Golgi transport modulator project (AID 636; in the data active means inhibition above about 31%); details: absorbance 615 nm, about 18 h, stronger effect = higher value
[7] = growth suppression of yeast trafficking mutant, preliminary HTS, modulators of trafficking downstream of Golgi apparatus project, 1536-format plate, OD 615 nm (AID 637; in the data active means inhibition above about 30%); details: yeast transport mutant growth, absorbance 615 nm, 18 h; stronger effect = higher value
[8] = S. cerevisiae growth inhibition in permissive medium (OD615), pilot counter-assay for S. cerevisiae lifespan shortening project, permissive growth control (AID 705;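 active means growth inhibition above 25% in both replicates, a cutoff set 3 SD above the mean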); details: OD615, 24 h, at 10 µM, stronger effect = higher value
[9] = S. cerevisiae growth inhibition in restrictive medium, OD615, pilot screen, restrictive growth control, yeast lifespan reduction project (AID 706;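 active means growth inhibition above a set limit, 3 SD over mean compound inhibition, in both replicates, cut at about 43% in these data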;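 further: modified DeaD lifespan yeast strain shifted to restrictive glucose medium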); details: OD615, 48 h, at 10 µM, stronger effect = higher value
[10] = doxorubicin toxicity protection in MRP-1 cells – H69AR cells, CellTiter-Glo, duplicate, MRP-1 activator project, pilot screen (AID 807;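 active means viability increase at or above a cutoff of the median across tested compounds plus 3 SD, cut at about 8.5% in these data, passing the limit was not always enough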;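 further: compound pretreatment 18-22 h then 72 h combined with doxorubicin; 0% = doxorubicin alone and 100% = vehicle without doxorubicin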); details: H69AR viability with doxorubicin, CellTiter-Glo luminescence; at 10 µM; stronger effect = higher value
[11] = viability of HCT116 without oncogenic beta-catenin – human colon tumor cells, pilot screen (AID 823;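 active means cell viability at or below a set limit in both duplicate runs, the limit being the all-compound median minus 4 SD, cut at about 23% in these data, passing the limit was not always enough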;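 further: 0% = wells killed by 20 µM Hyamine and 100% = untreated DMSO cell wells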); details: HCT116 beta-catenin knockout viability, CellTiter-Glo, 60 h; at 10 µM; stronger effect = lower value
[12] = viability of PTEN-null HCT116 cells – cell-based, HCT116 clonal line, CellTiter-Glo, pilot screen (AID 824;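 active means viability at or below 27.92% in each of two runs, the all-compound median minus 4 SD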;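 further: 0% = 20 µM Hyamine control and 100% = vehicle cell control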); details: HCT116 PTEN-deleted viability, 60 h, at 10 µM, stronger effect = lower value
[13] = RAM pathway blockade in budding yeast – dse1pr::URA3 reporter, 5-FOA selection, pilot screen (AID 869;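 active means inhibition over a set limit, the all-compound mean plus 3 SD, in both replicate runs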;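 further: 0% = DMSO wells with no growth and 100% = 10 µM 1-NA-PP1 with full growth; RAM network block rescues cells from 5-FOA so hits raise OD615 growth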); details: S. cerevisiae dse1pr::URA3 5-FOA growth, OD615, 2 d; at 10 µM; stronger effect = higher value; strain carries analog-sensitive mutant Cbk1 kinase
[14] = RAM signaling pathway blockade in yeast – S. cerevisiae, Pdr1DBD-CYC8 efflux-inhibited sensitized strain, primary screen (AID 1298;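 active means RAM network inhibition above 8.4% in each of two replicates, 3 SD over the compound average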;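 further: 0% = DMSO untreated cells without growth and 100% = 10 µM 1-NA-PP1 full growth; higher means more yeast growth rescued from 5-FOA killing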); details: S. cerevisiae cbk1-as DSE1-URA3 strain, 5-FOA growth OD615, 2 d; at 50 µM; stronger effect = higher value
[15] = MRP1 drug-resistance reversers in H69AR cells – cell-based, doxorubicin co-treatment, pilot screen (AID 601;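 active means viability loss from added drug above about 55%, and viability with drug at most 40%, in both replicates, limit read from the data, passing the limit was not always enough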); details: CellTiter-Glo, 72 h, at 10 µM; for differential viability (reversal): stronger effect = higher value
[16] = H69AR cells + 2 uM doxorubicin, measured here: viability with 2 uM doxorubicin, stronger effect = lower value
[17] = H69AR cells, compound alone cytotoxicity

Sequence of Receptor tyrosine-protein kinase erbB-2 (Homo sapiens) (P04626 whole entry, looked up): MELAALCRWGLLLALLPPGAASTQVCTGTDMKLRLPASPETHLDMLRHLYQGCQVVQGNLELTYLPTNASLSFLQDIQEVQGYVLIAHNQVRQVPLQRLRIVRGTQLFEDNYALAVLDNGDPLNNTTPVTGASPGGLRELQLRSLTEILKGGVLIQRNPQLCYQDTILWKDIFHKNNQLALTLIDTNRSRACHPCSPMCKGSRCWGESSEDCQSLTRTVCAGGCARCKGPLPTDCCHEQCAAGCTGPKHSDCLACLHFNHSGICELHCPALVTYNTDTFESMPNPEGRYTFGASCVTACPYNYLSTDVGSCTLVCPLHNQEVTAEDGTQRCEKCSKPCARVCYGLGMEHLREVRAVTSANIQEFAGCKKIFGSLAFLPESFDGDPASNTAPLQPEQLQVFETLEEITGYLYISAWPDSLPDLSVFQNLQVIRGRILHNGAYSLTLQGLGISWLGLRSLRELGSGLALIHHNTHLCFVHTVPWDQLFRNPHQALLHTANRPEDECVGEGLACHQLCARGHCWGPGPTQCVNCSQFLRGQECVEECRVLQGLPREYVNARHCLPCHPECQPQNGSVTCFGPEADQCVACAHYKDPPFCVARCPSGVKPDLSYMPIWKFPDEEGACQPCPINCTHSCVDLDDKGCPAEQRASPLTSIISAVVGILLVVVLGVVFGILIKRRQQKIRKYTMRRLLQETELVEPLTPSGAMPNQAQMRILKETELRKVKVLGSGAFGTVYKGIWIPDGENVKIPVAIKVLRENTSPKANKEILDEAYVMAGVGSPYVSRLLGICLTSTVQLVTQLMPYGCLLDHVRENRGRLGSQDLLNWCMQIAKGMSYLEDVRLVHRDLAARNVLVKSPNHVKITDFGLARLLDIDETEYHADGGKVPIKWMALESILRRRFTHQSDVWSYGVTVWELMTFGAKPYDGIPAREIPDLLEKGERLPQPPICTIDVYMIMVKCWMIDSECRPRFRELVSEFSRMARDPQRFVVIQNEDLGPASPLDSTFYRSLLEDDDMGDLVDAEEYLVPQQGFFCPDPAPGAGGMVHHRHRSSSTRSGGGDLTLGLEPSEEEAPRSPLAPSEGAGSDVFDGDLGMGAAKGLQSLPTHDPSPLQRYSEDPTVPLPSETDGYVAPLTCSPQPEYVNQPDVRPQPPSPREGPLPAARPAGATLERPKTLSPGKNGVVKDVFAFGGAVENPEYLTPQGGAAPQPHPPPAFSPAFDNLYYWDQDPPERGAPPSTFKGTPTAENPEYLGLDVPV

Row | Structure (SMILES) | viability [1] [%] | Her2 level [2] | viability [3] | viability [4] | viability [5] | inhibition [6] | inhibition [7] | growth inhibition [8] | growth inhibition [9] | viability increase [10] | viability [11] | viability [12] | inhibition [13] | RAM network inhibition [14] | differential viability (reversal) ([15]; H69AR cells + 2 uM doxorubicin) | viability [15, 16] [%] | viability [15, 17] [%]
1 | CC(C)CC1NC2(C(=O)N(C)c3ccccc32)C2C(=O)N(C(C)C)C(=O)C12 (stereo unspecified) | 86.5 | 110% (inactive) | 86.5% (inactive) | 83.3% (inactive) | 99.1% (inactive) | -1.73% (inactive) | -0.33% (inactive) | 4.83% (inactive) | 6.6% (inactive) | -1.13% (inactive) | 103% (inactive) | 103% (inactive) | 1.11% (inactive) | 2.88% (inactive) |  |  | 
2 | COc1ccc(Nc2ncnc3c2cnn3-c2ccccc2)cc1OC | 82.5 | 91% (inactive) | 82.5% (inactive) | 59.4% (inactive) |  | 0.27% (inactive) | -9.33% (inactive) | -4.18% (inactive) | -24.4% (inactive) | -0.97% (inactive) | 107% (inactive) | 97.7% (inactive) | 0.635% (inactive) | 5.61% (inactive) | -31% (inactive) | 73.7 | 42.7
3 | Cc1noc(/C=C/N(C)C)c1S(=O)(=O)N1CCCC(C(=O)N2CCCCC2)C1 (stereo unspecified) | 84 | 97% (inactive) | 84% (inactive) | 95.9% (inactive) | 97.3% (inactive) | 1.07% (inactive) | -7.21% (inactive) | 4.08% (inactive) | 5.73% (inactive) |  | 87.4% (inactive) | 85.2% (inactive) | 1.34% (inactive) | 5.03% (inactive) | -3.44% (inactive) | 101 | 97.3
4 | COC(=O)c1cn(NC(=O)c2cccnc2)c(=O)c2ccccc12 | 88 | 84% (inactive) | 88% (inactive) | 101% (inactive) | 103% (inactive) | -7.26% (inactive) | 1.11% (inactive) | -2.23% (inactive) | 0.94% (inactive) |  | 101% (inactive) | 99% (inactive) | 0.92% (inactive) | 5.05% (inactive) | 2.79% (inactive) | 100 | 103
5 | COc1ccc(N(C)C(=O)CCS(=O)(=O)c2cccc3nonc23)cc1 | 96.5 | 85% (inactive) | 96.5% (inactive) | 94.9% (inactive) | 104% (inactive) | -9.86% (inactive) | -0.95% (inactive) | -9.93% (inactive) | -8.78% (inactive) | -3.05% (inactive) |  | 89.6% (inactive) | 1.3% (inactive) | 4.67% (inactive) | 14.5% (inactive) | 89.6 | 104
6 | C=CCn1c(COc2ccc(CC)cc2)nnc1SC/C(O)=C(\C#N)c1nc2ccccc2[nH]1 | 86.5 | 88% (inactive) | 86.5% (inactive) | 59.8% (inactive) | 106% (inactive) | -0.92% (inactive) | -6% (inactive) | 1.15% (inactive) | 0.59% (inactive) |  | 92.6% (inactive) | 91.3% (inactive) | 2.46% (inactive) | 6.17% (inactive) | -1.07% (inactive) | 107 | 106
7 | COC(=O)C1(C(F)(F)F)N=C2Sc3ccccc3N2C(N2CCOCC2)=N1 (stereo unspecified) | 91 | 89% (inactive) | 91% (inactive) | 81.5% (inactive) | 92.5% (inactive) | -5.73% (inactive) | 5.17% (inactive) | -9.31% (inactive) | -10% (inactive) | -1.24% (inactive) |  | 53.8% (inactive) | 1.03% (inactive) | 2.93% (inactive) | -0.935% (inactive) | 93.4 | 92.5
8 | CC1CC(C)CN(Cc2nc3c(c(=O)n(C)c(=O)n3C)n2Cc2ccccc2Cl)C1 (stereo unspecified) | 87.5 | 104% (inactive) | 87.5% (inactive) | 97.8% (inactive) | 89.5% (inactive) | -3.2% (inactive) | 0.67% (inactive) | 2.67% (inactive) | -4.42% (inactive) | -1.15% (inactive) | 102% (inactive) | 97.8% (inactive) | 0.655% (inactive) | 3.22% (inactive) |  |  | 
9 | COc1ccc(NC(=O)CC2Sc3ncnn3C2=O)cc1 (stereo unspecified) | 109 | 80.5% (inactive) | 109% (inactive) | 88.3% (inactive) | 111% (inactive) | 0.77% (inactive) | 4% (inactive) |  | 22.2% (inactive) | -3.8% (inactive) | 95.2% (inactive) | 104% (inactive) | 1.05% (inactive) | 6.37% (inactive) | 27% (inactive) | 83.5 | 111
10 | CN(C)c1ccc(C(=O)Nc2nnc(-c3ccc(Cl)cc3)o2)cc1 | 92 | 75.5% (inactive) | 92% (inactive) | 13.4% (active) |  | 29.9% (inactive) | 21.5% (inactive) | 5.56% (inactive) | -19.4% (inactive) | -3.93% (inactive) | 26.8% (inactive) | 25.2% (active) | 1.5% (inactive) | 2.45% (inactive) | -33.4% (inactive) | 81.2 | 47.8
